CF NFkB block: inhibitors of cystic fibrosis induced NF-kB. KKLEB NF-kB-GFP reporter, PAF-induced, GFP fluorescence overnight. inhibition, % at 5 µM. 0.86% of 360,000 active;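 active means at least 50% inhibition at 5 µM, scaled per plate between neutral and stimulator controls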;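 further: PAF is a Pseudomonas aeruginosa culture filtrate used as stimulus; plate controls were PAF-stimulated DMSO wells for no effect and unstimulated DMSO wells for full effect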
KKLEB tox: CF airway cell cytotoxicity counter-screen. KKLEB CF airway cells viability, ATPlite luminescence, overnight; active compounds read low; cells stimulated with P. aeruginosa culture filtrate. 0.36% of 360,000 active. AID 602141. activity change (cytotoxicity), % at 5 µM;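 active means corrected activity change at or below -50% at 5 µM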
Mdm2-MdmX inh: inhibitors of human Mdm2/MdmX interaction. 3% of 330,000 active. SaOS-2 split-luciferase Mdm2/MdmX complementation, luminescence. O15151+Q00987. inhibition, % at 8 µM;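 active means inhibition of at least 50% at 8 µM in the primary screen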
Target sequence (O15151 whole entry, looked up): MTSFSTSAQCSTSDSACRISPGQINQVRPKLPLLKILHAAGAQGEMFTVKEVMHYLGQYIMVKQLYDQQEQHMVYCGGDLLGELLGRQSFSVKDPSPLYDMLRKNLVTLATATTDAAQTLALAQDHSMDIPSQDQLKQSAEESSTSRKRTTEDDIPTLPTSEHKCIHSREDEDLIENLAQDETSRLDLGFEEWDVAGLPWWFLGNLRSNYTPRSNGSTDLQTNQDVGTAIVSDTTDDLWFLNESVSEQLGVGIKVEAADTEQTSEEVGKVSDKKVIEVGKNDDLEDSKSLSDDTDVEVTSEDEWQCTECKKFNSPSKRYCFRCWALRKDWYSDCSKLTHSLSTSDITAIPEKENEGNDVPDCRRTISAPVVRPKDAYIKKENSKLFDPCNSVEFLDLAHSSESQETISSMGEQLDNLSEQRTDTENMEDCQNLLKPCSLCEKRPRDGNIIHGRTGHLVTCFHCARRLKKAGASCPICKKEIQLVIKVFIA
Target sequence (Q00987 whole entry, looked up): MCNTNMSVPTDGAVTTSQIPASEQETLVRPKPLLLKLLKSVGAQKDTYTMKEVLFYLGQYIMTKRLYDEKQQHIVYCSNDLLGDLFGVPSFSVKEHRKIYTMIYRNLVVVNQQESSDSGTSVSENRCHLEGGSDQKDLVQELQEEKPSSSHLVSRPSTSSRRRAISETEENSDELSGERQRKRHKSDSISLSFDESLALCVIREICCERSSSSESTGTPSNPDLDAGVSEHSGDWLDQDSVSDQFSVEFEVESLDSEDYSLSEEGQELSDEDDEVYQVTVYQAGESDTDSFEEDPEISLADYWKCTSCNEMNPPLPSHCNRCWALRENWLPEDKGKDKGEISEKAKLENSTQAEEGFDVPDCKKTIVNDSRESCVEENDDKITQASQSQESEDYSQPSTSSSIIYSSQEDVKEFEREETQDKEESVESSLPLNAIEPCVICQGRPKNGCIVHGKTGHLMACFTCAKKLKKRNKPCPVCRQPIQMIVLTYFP
Peg3 prom inh-1: Peg3 promoter activity inhibition; HeLa PEG-Prom luciferase reporter, luminescence, overnight; inhibition, % at 20 µM; 1.7% of 360,000 active;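 active means inhibition of at least 50% at 20 µM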
LGR2 antag: Drosophila LGR2 receptor signaling inhibition | HEK293 LGR2, CRE-luciferase, bursicon-stimulated, 4 h | 0.35% of 380,000 active | inhibition, % at 9.99 µM;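 active means drop in luminescence signal, shown as inhibition above about 50% in the replicate tests, limit read from the data, passing the limit was not always enough; inconclusive means probably only some replicates passing the limit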;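 further: agonist challenge used bursicon conditioned medium at about half maximal strength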
HSP90 refold inh: blocks HSP90-mediated luciferase refolding in reticulocyte lysate | Rabbit reticulocyte lysate, luciferase refolding luminescence, 3 h | inhibition, % at 5.6 µM | 0.91% of 290,000 active;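 active means inhibition above the screen-wide mean plus 3 SD, computed separately per campaign, cut at about 16% in these data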;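 further: 0% = DMSO wells and 100% = 60 µM geldanamycin wells; inhibitors lower the luminescence because luciferase stays unfolded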
Mdm2 MdmX conf: confirmation of human Mdm2/MdmX interaction inhibitors. shares compounds with Mdm2-MdmX inh. Mdm2-MdmX binding, luminescent assay. inhibition, % at 8 µM. 55% of 10,000 active. AID 489028
Full FLuc ctr: counter-screen for Mdm2/MdmX inhibitors: full-length luciferase; shares compounds with Mdm2-MdmX inh; SaOS-2 full-length luciferase counterscreen, luminescence; inhibition, % at 8 µM; 77% of 6,200 active;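 active means mean inhibition at 8 µM reaching about 37%, which flags the compound as non-specific, limit read from the data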;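 further: p53-null SaOS-2 cells with luciferase driven by a doxycycline-inducible promoter; compound on cells about two nights before reading with doxycycline added after day one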
Peg3 prom inh-2: confirmation of Peg3 promoter inhibitors. shares compounds with Peg3 prom inh-1. HeLa PEG-Prom luciferase reporter, luminescence, overnight. inhibition, % at 20 µM. 84% of 1,300 active. AID 602417;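 active means at 20 µM dose, 40% or more inhibition averaged across four replicates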
CF NFkB inh conf: confirmation of cystic fibrosis induced NF-kB inhibitors. 64% of 1,300 active. AID 602472. shares compounds with CF NFkB block. inhibition, % at 5 µM. KKLEB CF airway cells, PAF-induced NF-kB-GFP fluorescence, overnight;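 further: stimulus PAF is a Pseudomonas aeruginosa filtrate and not platelet activating factor; plate controls were DMSO wells with stimulus for no effect and unstimulated DMSO wells for full effect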
* = called active by the depositor. A selection: hits, their analogues and other compounds. The true share with any hit is near 3.6%. Unless noted, no stated cut-off is given here; in the data, active means inhibition above about 40%; inactive means the rest.

How did COc1ccc(OC)c(NC(=O)c2cc3c(Cl)nc4ccccc4c3s2)c1 do in these assays?
CF NFkB block: 18; KKLEB tox: -26; Mdm2-MdmX inh: 53*; Peg3 prom inh-1: 65*; LGR2 antag: -10; HSP90 refold inh: 5; Mdm2 MdmX conf: 20; Peg3 prom inh-2: 20

How did CCC(=O)Nc1ccc2c(c1)OC[C@@H](C)N(C(C)=O)C[C@H](C)[C@H](OC)CN(C)C2=O do in these assays?
LGR2 antag: 9

How did C[C@@H]1CN([C@H](C)CO)C(=O)c2c(c3ccccc3n2C)-c2ccccc2CO[C@@H]1CN(C)C(=O)C1CC1 do in these assays?
LGR2 antag: -8

Results for O=C(NC1CCC1)[C@H]1[C@H](CO)[C@H]2Cn3c(ccc(-c4ccccc4)c3=O)[C@@H]1N2 ?
LGR2 antag: -2

What do the screens show for `COc1ccc(OC)c(-c2nnc3n2N=C(c2ccc(OC)c(OCC4CC4)c2)CS3)c1`?
CF NFkB block: 60*; KKLEB tox: 7; Mdm2-MdmX inh: 80*; Peg3 prom inh-1: 33; Mdm2 MdmX conf: 68*; Full FLuc ctr: 68*; CF NFkB inh conf: 84*

Results for CC(=O)n1c(-c2ccccc2)c(CO)c2ccccc21 ?
CF NFkB block: 5; KKLEB tox: 10; Mdm2-MdmX inh: -5; Peg3 prom inh-1: -14; LGR2 antag: -12; HSP90 refold inh: 1

How did CS(=O)(=O)c1ccc2nc(NC(=O)Nc3cccc(Cl)c3)sc2c1 do in these assays?
CF NFkB block: 64*; KKLEB tox: -32; Mdm2-MdmX inh: 92*; Peg3 prom inh-1: -60; LGR2 antag: -16; HSP90 refold inh: -6; Mdm2 MdmX conf: 64*; Full FLuc ctr: 77*; CF NFkB inh conf: 66*

Results for CN(C)CCCN(C(=O)c1ccc(S(=O)(=O)N2CCc3ccccc32)cc1)c1nc2c(Cl)cccc2s1 ?
CF NFkB block: 31; KKLEB tox: -26; Mdm2-MdmX inh: 30; Peg3 prom inh-1: 35; LGR2 antag: -9; HSP90 refold inh: 4

How did O=C(C[C@@H]1CC[C@@H]2[C@H](COC[C@H](O)CN2Cc2ccccc2)O1)NCCc1ccccc1 do in these assays?
LGR2 antag: -3

Results for Cc1ccc(C(NC(=O)N2CCOCC2)C(Cl)Cl)cc1F (stereo unspecified) ?
CF NFkB block: 0; KKLEB tox: 10; Mdm2-MdmX inh: 4; Peg3 prom inh-1: -8; LGR2 antag: -41; HSP90 refold inh: -1

Results for COc1ccc(-c2csc3ncnc(NCCO)c23)cc1 ?
CF NFkB block: 77*; KKLEB tox: -5; Mdm2-MdmX inh: 71*; Peg3 prom inh-1: 13; LGR2 antag: 28; HSP90 refold inh: -1; Mdm2 MdmX conf: 59*; Full FLuc ctr: 26; CF NFkB inh conf: 86*

Results for CCOc1ccc(NC2=C(OC)C(=O)c3ccccc3C2=O)cc1 ?
CF NFkB block: 32; KKLEB tox: 0; Mdm2-MdmX inh: -16; Peg3 prom inh-1: -110; LGR2 antag: 14; HSP90 refold inh: 2

Results for CCCNC(=O)N1CC2(C1)[C@H](c1ccccc1)[C@@H](CO)N2C(=O)c1ccncc1 ?
LGR2 antag: 11

How did COc1cccc(/C=N/Nc2nc(-c3cccnc3)nc3ccccc23)c1 do in these assays?
CF NFkB block: -4; KKLEB tox: -3; Mdm2-MdmX inh: 34; Peg3 prom inh-1: -41; LGR2 antag: -2; HSP90 refold inh: -2

Results for CC(C)CC#Cc1ccc([C@@H]2[C@@H](CO)N3C(=O)CN(C(=O)NC4CCCC4)C[C@H]23)cc1 ?
LGR2 antag: -18

How did CC(=O)N1[C@@H]2c3ccc(C4=CCCCC4)c(=O)n3C[C@@H]2[C@@H](CO)[C@@H]1C(=O)N1CCCCC1 do in these assays?
LGR2 antag: -3

How did Oc1ccc(CCNc2ncnc3ccc(Cl)cc23)cc1 do in these assays?
CF NFkB block: 70*; KKLEB tox: -2; Mdm2-MdmX inh: 64*; Peg3 prom inh-1: 10; LGR2 antag: 24; HSP90 refold inh: -1; Mdm2 MdmX conf: 73*; Full FLuc ctr: 29; CF NFkB inh conf: 89*

What do the screens show for `O=C(/C=C/c1ccccc1)NC(NC(=S)Nc1cccc(Cl)c1)C(Cl)(Cl)Cl` (stereo unspecified)?
CF NFkB block: 7; KKLEB tox: -4; Mdm2-MdmX inh: 98*; Peg3 prom inh-1: 79*; HSP90 refold inh: -2; Mdm2 MdmX conf: 68*; Full FLuc ctr: 26; Peg3 prom inh-2: 67*

What do the screens show for `CC(=O)Nc1ccc(NC(=O)c2nc(S(=O)(=O)Cc3cccc(C)c3)ncc2Cl)cc1`?
CF NFkB block: 102*; KKLEB tox: -31; Mdm2-MdmX inh: 86*; Peg3 prom inh-1: 102*; LGR2 antag: -39; HSP90 refold inh: 2; Mdm2 MdmX conf: 66*; Full FLuc ctr: 51*; Peg3 prom inh-2: 96*; CF NFkB inh conf: 82*

How did CCOc1ccccc1NC(=O)c1nc(S(=O)(=O)Cc2ccccc2)ncc1Cl do in these assays?
CF NFkB block: 80*; KKLEB tox: -31; Mdm2-MdmX inh: 97*; Peg3 prom inh-1: 99*; LGR2 antag: 3; HSP90 refold inh: 4; Mdm2 MdmX conf: 97*; Full FLuc ctr: 0; CF NFkB inh conf: 94*

Results for Cc1ccc(S(=O)(=O)N(C)C[C@H]2Oc3c(NC(=O)Nc4ccc5c(c4)OCO5)cccc3C(=O)N([C@H](C)CO)C[C@@H]2C)cc1 ?
LGR2 antag: 11

What do the screens show for `O=[N+]([O-])c1ccc(-n2nnnc2-c2ccccc2)cc1`?
CF NFkB block: -4; KKLEB tox: -1; Mdm2-MdmX inh: -16; Peg3 prom inh-1: 13; LGR2 antag: 17; HSP90 refold inh: -1

What do the screens show for `O=C(O)c1cccc(N/N=C/c2cccs2)c1`?
CF NFkB block: -27; KKLEB tox: 6; Mdm2-MdmX inh: -51; Peg3 prom inh-1: 83*; LGR2 antag: 100*; HSP90 refold inh: 52*; Peg3 prom inh-2: 68*

How did Cc1ccc(F)c([C@H]2C3C=CCC(c4ccccc4)C3C(=O)N2Cc2ccccc2)c1 (stereo partly specified) do in these assays?
CF NFkB block: 63*; KKLEB tox: -16; Mdm2-MdmX inh: 58*; Peg3 prom inh-1: 22; LGR2 antag: 18; Mdm2 MdmX conf: 24; CF NFkB inh conf: 27

Source: PubChem (several laboratories)
